Outcome data for 35 molecules are collected here from PubChem BioAssay (EPA / NIEHS).

Structures are written as SMILES. Records with an inconclusive call do not appear. Activity calls are given as the source filed them. Rule for the calls, unless noted: active = hit-call score of the fitted dose curve at least 0.9, where 1 is the maximum; inactive = score below 0.9.

A short description of the first assay: CCTE_Harrill_HTTr_Viability_MCF7: CCTE's 6-hour Cell Viability Assessment for the High-Throughput Transcriptomics (HTTr) Platform, in MCF-7 cells cultured in DMEM + 10% fetal bovine serum, Harrill Lab (AID 2284010). The gist of the method:
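MCF-7 cells in DMEM + 10% FBS, 384-well, exposed 6 h to an eight-point dilution series. Membrane integrity scored by high-content imaging of propidium iodide exclusion; bidirectional fit versus DMSO.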
As to `C[C@]12C=CC(=O)C=C1CC[C@H]1[C@@H]3C[C@@H](O)[C@](O)(C(=O)CO)[C@@]3(C)C[C@H](O)[C@@]12F`, the outcome was inactive.
Same read-out and setting: as for `CC(C)CC(C)O` (centres undefined), the entry is “inactive”.
`O=c1[nH]cnc2c1ncn2[C@H]1CC[C@@H](CO)O1`: the result was inactive.
With `NC(=O)N1c2ccccc2C=Cc2ccccc21`, the outcome was inactive.
As for `NC(N)=O`, the outcome was inactive.
On to `OC(Cn1cncn1)(Cn1cncn1)c1ccc(F)cc1F`, for which the result was inactive.
On the same count and under the same terms, as for `O=C(O)CO`, the entry is “inactive”; as for `CCCCCCCCN(C)C`, “inactive”; as for `CC(=O)c1ccccc1`, “inactive”.
On to `CC(C)CCCCCCOC(=O)C1CCCCC1C(=O)OCCCCCCC(C)C` (centres undefined), for which the outcome was inactive.
Take `Cn1cc[nH]c1=S`: the result was inactive.
Still for that read-out and setting: as for `CCn1nc(C)c2c1C(=O)NCC(c1ccc(O)cc1)=N2`, the entry is “inactive”; as for `NNC(=O)c1ccncc1`, “inactive”.
On the same count and under the same terms, as for `c1ccc2ncccc2c1`, the entry is “inactive”; as for `CC1(C)C(=O)N(Cl)C(=O)N1Cl`, “inactive”.

The next assay is described as follows: CCTE_Harrill_HTTr_Apoptosis_MCF7: CCTE's 6-hour Apoptosis Assessment for the High-Throughput Transcriptomics (HTTr) Platform, in MCF-7 cells cultured in DMEM + 10% fetal bovine serum, Harrill Lab (AID 2284011). The gist of the method:
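High-content imaging of CellEvent Caspase 3/7 Green signal follows a six-hour exposure, with eight concentrations per chemical. MCF-7 cells grown in DMEM plus 10% fetal bovine serum; activity fitted in both directions against DMSO.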
Take `C[C@]12C=CC(=O)C=C1CC[C@H]1[C@@H]3C[C@@H](O)[C@](O)(C(=O)CO)[C@@]3(C)C[C@H](O)[C@@]12F`: the result was inactive.
Consider `c1ccc2c(c1)-c1cccc3c1c-2cc1ccccc13`, for which the outcome was inactive.
Still for that read-out and setting: as for `CC(C)CC(C)O` (centres undefined), the entry is “inactive”; as for `C=CN1CCCC1=O`, “inactive”; as for `O=C(N[C@H](CO)[C@H](O)c1ccc([N+](=O)[O-])cc1)C(Cl)Cl`, “inactive”.
`CNC(C)=O`: the result was inactive.
On the same count and under the same terms, as for `O=C(O)c1cccc(C(=O)O)c1`, the entry is “inactive”; as for `Cc1ccc(S(=O)(=O)NC(=O)NN2CCCCCC2)cc1`, “inactive”.
Still for that read-out and setting: as for `O=c1[nH]cnc2c1ncn2[C@H]1CC[C@@H](CO)O1`, the entry is “inactive”; as for `NC(=O)N1c2ccccc2C=Cc2ccccc21`, “inactive”; as for `CCCCN1C(=O)[C@@H]([C@H](O)C2CCCCC2)NC(=O)C12CCN(Cc1ccc(Oc3ccc(C(=O)O)cc3)cc1)CC2`, “inactive”.
Consider `NC(N)=O`, for which the outcome was inactive.
On the same count and under the same terms, as for `CCCCCOC(C)=O`, the entry is “inactive”; as for `COS(C)(=O)=O`, “inactive”.
Same read-out and setting: as for `OC(Cn1cncn1)(Cn1cncn1)c1ccc(F)cc1F`, the entry is “inactive”.
On the same count and under the same terms, as for `S=P(N1CC1)(N1CC1)N1CC1`, the entry is “inactive”; as for `O=C(O)[C@H](O)[C@@H](O)C(=O)O`, “inactive”.
On to `NC(=O)N(O)[C@@H]1COc2cc(OCc3ccccc3)ccc21`, for which the outcome was inactive.
Turning to `O=C(O)CO`, the outcome was inactive.
Same read-out and setting: as for `CCCCCCCCN(C)C`, the entry is “inactive”; as for `CC(=O)c1ccccc1`, “inactive”; as for `CC(C)CCCCCCOC(=O)C1CCCCC1C(=O)OCCCCCCC(C)C` (centres undefined), “inactive”.
For the molecule `O=C(O)c1ccc2c(c1)nc(C(=O)NC1CCN(C3CC3)CC1)n2Cc1cc(-c2ccc(Cl)s2)on1`, the outcome was inactive.
Still for that read-out and setting: as for `Cn1cc[nH]c1=S`, the entry is “inactive”; as for `CCn1nc(C)c2c1C(=O)NCC(c1ccc(O)cc1)=N2`, “inactive”; as for `CCOC(N)=O`, “inactive”.
Same read-out and setting: as for `CCCOc1ccc(S(=O)(=O)N2CCN(CC)CC2)cc1-c1nc2c(CC)n(Cc3ccccn3)nc2c(=O)[nH]1`, the entry is “inactive”; as for `OC[C@H]1O[C@@H]2O[C@H]3[C@H](O)[C@@H](O)[C@@H](O[C@H]4[C@H](O)[C@@H](O)[C@@H](O[C@H]5[C@H](O)[C@@H](O)[C@@H](O[C@H]6[C@H](O)[C@@H](O)[C@@H](O[C@H]7[C@H](O)[C@@H](O)[C@@H](O[C@H]1[C@H](O)[C@H]2O)O[C@@H]7CO)O[C@@H]6CO)O[C@@H]5CO)O[C@@H]4CO)O[C@@H]3CO`, “inactive”; as for `NNC(=O)c1ccncc1`, “inactive”.
On the same count and under the same terms, as for `CCCCCCCCCCCCCCO`, the entry is “inactive”; as for `CCCC(CCC)C(=O)O`, “inactive”.
Turning to `c1ccc2ncccc2c1`, the outcome was inactive.
Same read-out and setting: as for `C[C@@H](Oc1ccc(CNC(=O)c2cccnc2Oc2ccc3c(c2)OCO3)c(F)c1)C(=O)O`, the entry is “inactive”; as for `OCCNCCO`, “inactive”.
Still for that read-out and setting: as for `CC1(C)C(=O)N(Cl)C(=O)N1Cl`, the entry is “inactive”.

A further assay can be described thus: CCTE_Harrill_HTTr_CellCount_MCF7: CCTE's Cell Proliferation Assessment for the High-Throughput Transcriptomics (HTTr) Platform, Harrill Lab (AID 2284012; active = hit-call score of the fitted dose curve at least 0.9, where 1 is the maximum;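 note: cells exposed to compound for six hours; intended direction is loss of nuclei count meaning fewer cells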). Summed up: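 MCF7 cells exposed 6 hours to an eight-point dilution series; Hoechst-stained nuclei counted by high-content imaging. Bidirectional curve fitting against DMSO baseline.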
Consider `C[C@]12C=CC(=O)C=C1CC[C@H]1[C@@H]3C[C@@H](O)[C@](O)(C(=O)CO)[C@@]3(C)C[C@H](O)[C@@]12F`, for which the molecule was called inactive.
Turning to `c1ccc2c(c1)-c1cccc3c1c-2cc1ccccc13`, the result was inactive.
Still for that read-out and setting: as for `C=CN1CCCC1=O`, the entry is “inactive”; as for `O=C(N[C@H](CO)[C@H](O)c1ccc([N+](=O)[O-])cc1)C(Cl)Cl`, “inactive”.
As to `NC(=O)N1c2ccccc2C=Cc2ccccc21`, the result was inactive.
As to `CCCCN1C(=O)[C@@H]([C@H](O)C2CCCCC2)NC(=O)C12CCN(Cc1ccc(Oc3ccc(C(=O)O)cc3)cc1)CC2`, the result was inactive.
Still for that read-out and setting: as for `NC(N)=O`, the entry is “inactive”; as for `COS(C)(=O)=O`, “inactive”; as for `NC(=O)N(O)[C@@H]1COc2cc(OCc3ccccc3)ccc21`, “inactive”.
With `CCCCCCCCN(C)C`, the result was inactive.
Still for that read-out and setting: as for `CC(=O)c1ccccc1`, the entry is “inactive”.
Still for that read-out and setting: as for `O=C(O)c1ccc2c(c1)nc(C(=O)NC1CCN(C3CC3)CC1)n2Cc1cc(-c2ccc(Cl)s2)on1`, the entry is “inactive”; as for `Cn1cc[nH]c1=S`, “inactive”; as for `CCn1nc(C)c2c1C(=O)NCC(c1ccc(O)cc1)=N2`, “inactive”.
`OC[C@H]1O[C@@H]2O[C@H]3[C@H](O)[C@@H](O)[C@@H](O[C@H]4[C@H](O)[C@@H](O)[C@@H](O[C@H]5[C@H](O)[C@@H](O)[C@@H](O[C@H]6[C@H](O)[C@@H](O)[C@@H](O[C@H]7[C@H](O)[C@@H](O)[C@@H](O[C@H]1[C@H](O)[C@H]2O)O[C@@H]7CO)O[C@@H]6CO)O[C@@H]5CO)O[C@@H]4CO)O[C@@H]3CO`: the result was inactive.
On the same count and under the same terms, as for `CCCC(CCC)C(=O)O`, the entry is “inactive”; as for `C[C@@H](Oc1ccc(CNC(=O)c2cccnc2Oc2ccc3c(c2)OCO3)c(F)c1)C(=O)O`, “inactive”.
`OCCNCCO`: the call was inactive.
Still for that read-out and setting: as for `CC1(C)C(=O)N(Cl)C(=O)N1Cl`, the entry is “inactive”.
